The list is not random: actives were taken first. Their share in the collection is about 8.7%.
Cav3 T inh – inhibitors of human Cav3.2 T-type calcium channel; O95180; Cav3.2-expressing cells, Fluo-4 calcium fluorescence FDSS; active compounds read low; B-score at 10 µM; hit rate 4% among 100,000; AID 449739;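 active means single-dose well whose peak fluorescence ratio is a statistical outlier from its plate by either plate-standardised score or position-corrected B-score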
hDAT+cocaine – modulates human dopamine transporter uptake under cocaine. LLC-PK1 hDAT cells, [14C]-dopamine uptake with cocaine IC80; actives deviate in either direction. hit rate 1.3% among 110,000. B-score at 10 µM. Q01959;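 active means Z score or B-score, a plate-position-corrected score, falls beyond the plate's 99.7% confidence bounds, in either direction; inactive means both scores lie inside the 99.7% bounds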
TNAP act mid DEA – activates human TNAP at intermediate phosphate acceptor concentration; AID 813; activation factor at 20 µM; purified TNAP, CDP-star luminescence, 100 mM DEA, 30 min; active compounds read high; scale: 0 levamisole-inhibited, 1 vehicle-only enzyme; 64,000 tested, under 10 active; P05186;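 active means activation factor of at least 2 at 20 µM, relative to controls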
Smad3 FoxH1 inh – inhibitors of human Smad3 transcription factor binding; hit rate 0.29% among 88,000; inhibition, % at 25 µM; P84022; TR-FRET Smad3/Dy647-FoxH1 peptide binding, europium anti-His; AID 630;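 active means compounds that reduce the energy-transfer binding signal between the protein and its labelled peptide by more than half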
Target sequence (P84022 whole entry, looked up): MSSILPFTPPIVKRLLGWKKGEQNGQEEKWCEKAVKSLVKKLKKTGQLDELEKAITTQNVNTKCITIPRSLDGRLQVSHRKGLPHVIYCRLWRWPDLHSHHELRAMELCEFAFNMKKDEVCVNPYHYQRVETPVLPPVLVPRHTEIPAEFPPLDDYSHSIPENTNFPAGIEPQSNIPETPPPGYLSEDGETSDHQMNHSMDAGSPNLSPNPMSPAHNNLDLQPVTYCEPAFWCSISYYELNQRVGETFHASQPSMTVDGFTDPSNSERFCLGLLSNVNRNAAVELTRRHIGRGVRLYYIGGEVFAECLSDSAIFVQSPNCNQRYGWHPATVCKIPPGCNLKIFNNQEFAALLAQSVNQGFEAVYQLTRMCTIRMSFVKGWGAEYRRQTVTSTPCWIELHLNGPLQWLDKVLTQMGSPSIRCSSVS
PostGolgi ctrl – growth of the yeast control strain, post-Golgi counter-screen. inhibition, % at 10 µM. hit rate 5% among 98,000. efflux-deficient yeast background strain, growth absorbance A615, 16 h
PostGolgi yeast – growth inhibition of a yeast mutant, post-Golgi transport screen | hit rate 0.9% among 98,000 | inhibition, % at 10 µM | post-Golgi transport phenotypic cell assay | AID 739;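 further: yeast cells grown in 1536-well plates; yeast grown about 18 h at 30C before absorbance read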
Numbers stand for hits; 0 = inactive; - = no result given. Unless noted, no stated cut-off is given here; in the data, active means inhibition above about 30%; inactive means the rest.

SMILES	Cav3 T inh	hDAT+cocaine	TNAP act mid DEA	Smad3 FoxH1 inh	PostGolgi ctrl	PostGolgi yeast
COc1ccc(CCNC(=O)Cn2c(=O)oc3ccccc32)cc1OC	-	0	-	0	0	0
CC(C)(C)c1csc(NC(=O)Cn2c(=O)oc3ccccc32)n1	-10	0	0	0	0	0
COc1cccc(N(C(=O)Cn2nnc(-c3ccc(C)cc3)n2)C(C(=O)NC(C)(C)C)c2c[nH]c3ccccc23)c1 (configuration not stated)	-5.6	0	-	-	0	0
CCOc1ccccc1C(=O)N1CCOCC1	0	0	-	0	0	0
COC1(OC)N=C(N)C2(C#N)C(c3cccc(Oc4ccccc4)c3)C12C#N (configuration not stated)	-5	0	0	0	0	0
CC(C)CC(C(=O)NCC1CCCO1)N(C(=O)Cn1nnc(-c2ccc(F)cc2)n1)c1ccccc1F (configuration not stated)	-3.4	0	-	-	0	0
N#Cc1c(NC(=O)c2ccccc2)sc2c1CCC2	0	0	-	0	0	0
CCN1CCCC1CNC(=O)c1ccc(CS(=O)(=O)c2ccccc2C)o1 (configuration not stated)	0	0	0	0	0	0
Cc1ccc2nc(NC(=O)CSc3nc4c(c(=O)n3C)SC(C)C4)sc2c1 (configuration not stated)	0	0	0	0	0	0
Cn1cccc1/C=C1/SC(=S)N(CC(=O)O)C1=O	0	0	-	-	-	-
Cc1ccc(C(=O)C2C(c3cccs3)NC(=O)NC2(O)C(F)(F)F)cc1 (configuration not stated)	0	0	0	0	0	0
C=C(C)COc1ccc(-c2[nH]ncc2Oc2cccc(OC)c2)c(O)c1	0	0	0	0	30	0
COc1ccc(Cl)cc1NC(=O)CC(C)c1ccccc1 (configuration not stated)	-7.6	0	-	0	0	0
CCCCOc1ccc(CNC(=O)NS(=O)(=O)c2ccc(OCC(C)C)cc2)cc1	-5.3	0	-	-	0	0
CCN(CC)c1ccc2cc(-c3nnc(-c4ccccc4)o3)c(=O)oc2c1	-11	0	-	0	-	-
Cc1ccc(OC(C)C(=O)Nc2ccc(S(=O)(=O)Nc3cc(C)on3)cc2)cc1 (configuration not stated)	0	0	-	0	33	0
CCCC(=O)Nc1cc(C)c2c(=O)oc3ccccc3c2n1	-3.9	0	0	-	-	-
Cc1ccc(-c2ccc(/C=N/c3ncn[nH]3)o2)cc1Cl	-6.7	0	0	0	34	0
Cc1ccc2cccc(S(=O)(=O)N3CCN(c4cccc(Cl)c4)CC3)c2n1	0	0	0	0	57	0
Cc1ccc2[nH]c(=O)c(CNC(C)C)cc2c1	0	0	0	0	0	0
COc1ccc(N2C(=O)CSC23C(=O)N2CCCc4cccc3c42)cc1 (configuration not stated)	0	0	0	0	0	0
CCN1C(=O)Cc2cc(S(=O)(=O)N3CCOCC3)ccc21	0	0	0	0	0	0
Cc1c(C#N)c2ccccc2n1CCOc1ccccc1F	0	0	0	0	67.3	0
CC(NC(=O)C1CCCC1)c1ccc2c(c1)OCCO2 (configuration not stated)	0	0	-	0	0	0
CCOC(=O)c1cccc(NC(=O)Cn2cc3c(n2)CCC(C)C3)c1 (configuration not stated)	0	0	0	0	0	0
SMILES	Cav3 T inh	hDAT+cocaine	TNAP act mid DEA	Smad3 FoxH1 inh	PostGolgi ctrl	PostGolgi yeast
CCOC(=O)c1ccc(N=c2sc(C(=O)OC)cc(=O)n2Cc2ccco2)cc1	0	0	0	0	57	0
C=C(C)COc1ccc(-c2[nH]ncc2Oc2ccccc2OCC)c(O)c1	0	0	0	0	0	49
COc1ccc(-c2c(C#N)c(N)nc3c2CCCC3)cc1OC	0	0	0	0	-	-
ONC(=Nc1ccc(Cl)cc1)c1ccccc1	-	-9.7	-	-	0	0
COCCOC(=O)c1c(C)nc(SCC(=O)Nc2ccc(C)cc2)c(C#N)c1-c1ccco1	0	0	0	0	0	0
COc1ccc(CCNc2oc(Cc3ccccc3)nc2C#N)cc1OC	0	0	0	0	0	0
CCCNC(=O)NC(=O)COC(=O)c1ccc(OC)c(S(=O)(=O)N2CCCc3ccccc32)c1	-7.54	0	0	0	0	0
Cc1[nH]c2ccccc2c1SCC(=O)N1CCCc2ccccc21	-4.8	0	-	0	0	0
CC1(C)CCCC2=C1CC1C(=O)N(O)C(=O)C1C2 (configuration not stated)	0	0	0	0	0	0
COc1ccc2c(c1)[n+]([O-])c(/C(C)=N/NC(N)=S)c(C)[n+]2[O-]	-	-	-	66	-	-
COc1cc(NC(=O)C2COc3ccccc3O2)c(OC)cc1Cl (configuration not stated)	-4.5	0	0	0	0	0
COc1cc(NC(=O)c2ccnnc2)cc(C(=O)Nc2cccc(C(F)(F)F)c2)c1	0	3.3	-	-	-	-
CCS(=O)(=O)N1CCN(c2ccc([N+](=O)[O-])c(NCc3ccccc3)c2)CC1	0	0	-	-	0	0
COc1ccc(OC)c(NC(=O)Cc2coc3ccc(C)cc23)c1	0	0	0	0	0	0
CCCCOc1ccc(CNC(=O)NS(=O)(=O)c2ccc(OCC)cc2)cc1	-7.4	-9.1	-	0	0	0
Cc1ccc(NC(=O)CN2C(=O)NC3(CCC(C)CC3)C2=O)c(Cl)c1 (configuration not stated)	0	0	0	0	0	0
O=C(Nc1ccccc1)N1CCN(c2cccc(C(F)(F)F)c2)CC1	0	0	-	0	0	0
Cc1cc(C)cc(NC(=S)N2CCC(c3nc4ccccc4s3)CC2)c1	0	0	-	-	0	0
CCOC(=O)CN(C#N)c1nc(C)cc(C)n1	0	0	-	-	0	0
COc1cccc(OCCCCN2CC(C)OC(C)C2)c1 (configuration not stated)	0	0	-	0	43	86
O=S(=O)(c1ccc2c(c1)C(=NO)c1cc(S(=O)(=O)N3CCCCC3)ccc1-2)N1CCCCC1	-6.4	0	0	0	0	0
CC(C)Sc1nc(N2CCOCC2)c2c3c(sc2n1)COC(C)(C)C3	0	0	-	-	43.5	0
CCC(C(=O)NC1CCCC1)N(C(=O)Cn1nnc(-c2ccc(C)cc2)n1)C1CCCC1 (configuration not stated)	-6.5	3.7	-	0	-	-
Cc1cccc(NS(=O)(=O)c2cc(C(=O)N3CCc4ccccc4C3)ccc2Cl)c1C	0	0	-	-	74	97
COCC(C)n1c(-c2ccc3c(c2)NC(=O)CO3)csc1=Nc1ccc(OC(F)F)cc1 (configuration not stated)	0	0	-	0	0	0
CCc1ccc(-c2cc(C(=O)N3N=C(C(F)F)CC3(O)C(F)F)c3ccccc3n2)cc1 (configuration not stated)	0	0	-	-	36.9	0

Source: PubChem BioAssay
